Assay results published in article PMC4552634, “A New Set of Chemical Starting Points with Plasmodium falciparum Transmission-Blocking Potential for Antimalarial Drug Discovery” (PLoS ONE, 2015).
Like-named read-outs stand apart in the source and are kept apart here. The campaign covered roughly 13,000 compounds. About 3,200 (25%) showed an effect of 50% or more. The list shows a part of the results.

System: P. falciparum stage V gametocytes
Parameters: BacTiter-Glo ATP luminescence viability of purified stage V gametocytes in 384-well plates, per cent inhibition versus DMSO
Conditions: 48 h, 5 µM, inhibitor

Row | Structure (SMILES) | % Inhibition [%] | % Inhibition (% Inhibition) [%]
1 | O=C(Nc1ccc(-c2ccc(-c3nc4ccccc4[nH]3)s2)cc1)c1ccncc1 [TCMDC-136954] | 11.16 | –
2 | Cc1cc(N2CC=CCC2)nc(/N=C(\N)Nc2ccc(Cl)cc2)n1 [TCMDC-131240] | 30.94 | –
3 | CC(C)CCN1CCC(Oc2ccc(NC(=O)c3cccs3)cc2Cl)C1 (stereo not drawn) [TCMDC-133979] | 54.06 | –
4 | N#Cc1ccc(N2CCN(Cc3cccc(-c4cccc(-c5nc6cc(C(F)(F)F)ccc6[nH]5)c4)c3)CC2)nc1.O=C(O)C(F)(F)F [TCMDC-133117] | -5.62 | –
5 | COc1cccc(C(=O)NCCc2cccc(Cl)c2)c1OCc1ccccc1 [TCMDC-141235] | -13.17 | –
6 | CCOc1ccc2nc(C)cc(NN=Cc3cccc(F)c3)c2c1 [TCMDC-142093] | 73.55 | –
7 | CCN(CCCN1CCCCC1)c1cc(C)nc(Nc2ccc(Oc3ccccc3)cc2)n1 [TCMDC-132426] | 49.81 | –
8 | Cc1[nH]c(C)c(-c2ccc(C(=O)c3ccc(Cl)cc3)cc2)c(=O)c1Br [TCMDC-137407] | 68.89 | –
9 | O=S(=O)(Nc1cccc(CCN2CCCCC2CCN2CCCC2)c1)c1ccc(Oc2ccccc2)cc1 (stereo not drawn) [TCMDC-134094] | 61.85 | –
10 | COc1cccc2cc(C(=O)N[C@@H](CC(C)C)C(=O)N[C@H](C=NNC(=O)OC(C)(C)C)CC(C)C)oc12 [TCMDC-136062] | 12.96 | –
11 | CCCCCCNC(=O)C1Cc2c([nH]c3ccc(C)cc23)C2(CCN(CCc3ccccc3)CC2)N1 (stereo not drawn) [TCMDC-141092] | -44.59 | –
12 | O=C(Nc1cccc(-c2cccc(-c3nc4ccc(F)cc4[nH]3)c2)c1)Nc1ccc2c(c1)OCO2 [TCMDC-133165] | 6.84 | –
13 | CCCC(=O)Nc1ccc(OCCCN(Cc2cccc(C(F)(F)F)c2)c2ccc(C#N)c(C(F)(F)F)c2)cc1 [TCMDC-135666] | 6.029 | –
14 | CC1(C)N=C(N)N=C(N)N1OCc1cc(Cl)cc2c1OCOC2 [TCMDC-131577] | 12.67 | –
15 | Cl.c1ccc2c(Nc3ccc(Cc4ccc(Nc5c6ccccc6nc6ccccc56)cc4)cc3)c3ccccc3nc2c1 [TCMDC-137354] | 113.6 | –
16 | COc1ccc2[nH]c(C(=O)Nc3ccc4nc(-c5ccccc5)[nH]c4c3)cc2c1 [TCMDC-134305] | -25.97 | –
17 | FC(F)(F)c1ccc2c(NCCc3ccccc3)ccnc2c1 [TCMDC-138552] | -21.17 | –
18 | O=C(/C=C/c1c(Cl)cccc1Cl)NC1CCC(CN2CCC(Cc3cc4ccccc4[nH]3)CC2)CC1 (stereo not drawn) [TCMDC-140233] | 51.23 | –
19 | O=C(Nc1cccc(C(F)(F)F)c1)NC1CCN(c2ccnc3ccccc23)CC1 [TCMDC-133586] | -4.951 | –
20 | COC(=O)c1ccc(-c2ccc(C(=O)NCC3CCN(c4nc(N)c5cc(OC)c(OC)cc5n4)CC3)cc2)cc1 [TCMDC-138721] | 127 | –
21 | Cc1cc2c3c(N)nc(N)nc3ccc2n1C(C)C [TCMDC-137864] | -11.65 | –
22 | CC(=O)Nc1ccc(NC(=O)c2cc(-c3cc(Cl)ccc3O)n[nH]2)cc1 [TCMDC-125476] | 83.42 | –

Row | Structure (SMILES) | % Inhibition [%] | % Inhibition (% Inhibition) [%]
23 | Cc1nc(-c2cccc(C(=O)Nc3cnc4ccccc4c3)c2)no1 [TCMDC-135810] | 8.288 | –
24 | Cc1ccc(OC2CCN(c3ccc(C(=O)NC4CC4)cn3)CC2)cc1 [TCMDC-134059] | 7.555 | –
25 | CC(C)[C@H](NC(=O)NC1CCC(CCN2C3CCC2CC(OC(=O)C(CO)c2ccccc2)C3)CC1)C(O)(c1ccccc1)c1ccccc1 (stereo partly drawn) [TCMDC-136457] | -19.47 | –
26 | Cc1noc(C)c1-c1ccc2c(Nc3ccc(C(F)(F)F)cc3)c(C(N)=O)cnc2c1.Cl [TCMDC-136019] | 23.08 | –
27 | O=C(Nc1cccc(CN2CCCN(CCc3ccccc3)CC2)c1)c1cc2ccccc2s1 [TCMDC-141870] | 77.28 | –
28 | O=c1cc(NCCCNC2CCOc3c(I)cc(Cl)cc32)[nH]c2ccccc12 (stereo not drawn) [TCMDC-139489] | -10.52 | –
29 | COc1cccc(-c2cc(-c3ccc(NC(=O)c4ccccc4)cc3)c3c(N)ncnc3n2)c1 [TCMDC-134855] | -19.07 | –
30 | CS(=O)(=O)c1ccc(CCNCc2ccc(-c3ccc(CNC4Cc5ccccc5C4)cc3)nc2)cc1 [TCMDC-141615] | 5.211 | –
31 | CC1(C)NC(N)=NC(=N)N1OCc1nc(N)nc(Nc2ccccc2)n1 [TCMDC-131613] | 27.92 | –
32 | CC(C)CCNCc1ccc(OCc2cccc(COc3ccc(CNCCC(C)C)cc3I)c2)c(I)c1 [TCMDC-137274] | 110.6 | –
33 | COc1ccc(CNCc2ccc(F)cc2)cc1-c1ccc(S(=O)(=O)NCCN2CCCC2)cc1 [TCMDC-132294] | 108.8 | –
34 | CC(C)C(C(=O)Nc1ccc2c(c1)OCO2)c1ccc(Cl)cc1 (stereo not drawn) [TCMDC-125398] | 78.19 | –
35 | CC1CCN(CC[C@H]2CCCN2S(=O)(=O)c2cccc(NC(=O)c3ccc(-c4ccc(Cl)cc4)o3)c2)CC1 [TCMDC-141078] | -28.73 | –
36 | CC(=O)Nc1ccc(CN2CCC(CNC(=O)c3cc(-c4cccc(C(F)(F)F)c4)cs3)C2)cc1.O=C(O)C(F)(F)F (stereo not drawn) [TCMDC-134456] | 0.3319 | –
37 | Nc1ncc(OC2CCCCC2)c(N)n1 [TCMDC-137916] | 86.08 | –
38 | NC(=O)C1CCN(Cc2ccc(-c3ccc(-c4nc5cc(C(F)(F)F)ccc5[nH]4)s3)cc2)CC1.O=C(O)C(F)(F)F [TCMDC-132687] | -37.37 | –
39 | Cc1ccc(C)c(Cn2ccc3nc(Cl)nc(Cl)c32)c1 [TCMDC-137818] | 13.19 | –
40 | CC(C)N1CCC(NC(=O)N2CCCN(c3ncnc4cc(-c5ccc(Cl)cc5)sc34)CC2)CC1 [TCMDC-134390] | -12.69 | –
41 | Cc1ccccc1Oc1nc2ccccc2nc1SCC(=O)NC(C)C [TCMDC-124733] | -10.37 | –
42 | O=[N+]([O-])c1cc2c(cc1C=NNc1nc(Nc3ccccc3)nc(Nc3ccccc3)n1)OCO2 [TCMDC-124249] | -0.02415 | –
43 | O=C(Nc1ccc([N+](=O)[O-])cc1)Nc1cc(OCC(F)(F)F)cc(OCC(F)(F)F)c1 [TCMDC-124533] | 87.27 | –
44 | CCCc1cc(Cc2cnc(N)nc2N)cc(CCC)c1O [TCMDC-137695] | -57.47 | –

Row | Structure (SMILES) | % Inhibition [%] | % Inhibition (% Inhibition) [%]
45 | O=C(Nc1ccc(-c2nc3ccccc3[nH]2)cc1)C1CCN(Cc2ccc(F)cc2)CC1 [TCMDC-124680] | 4.478 | –
46 | COc1cccc(C2(C)CCN(CCCCNC(=O)c3ccc(NC(=O)c4ccc(Cl)cc4)cc3)CC2)c1 [TCMDC-138368] | -18.96 | –
47 | O=C(NC1CCCCN(Cc2ccccc2O)C1)c1cc(F)cc(F)c1 (stereo not drawn) [TCMDC-141742] | 24.3 | –
48 | COC(=O)/C=C/c1ccc(CC(C)NCC(O)c2cccc(C(F)(F)F)c2)cc1 (stereo not drawn) [TCMDC-131448] | – | -0.1444
49 | O=C(Nc1cccc(CN2CCCN(Cc3ccc(O)cc3)CC2)c1)c1cc(F)cc(F)c1 [TCMDC-141881] | 2.179 | –
50 | CN(C)CCOc1ccc(-c2cc(-c3ccc(Cl)c(O)c3)c(-c3ccncc3)o2)cc1 [TCMDC-141254] | -18.41 | –
51 | Cc1cc(-c2ccc3c(c2)CCN(CCC2CCC(NC(=O)/C=C/c4ccc(F)cc4)CC2)CC3)on1 (stereo not drawn) [TCMDC-139926] | -90.16 | –
52 | COc1cc2cc(-c3nc4ccccc4[nH]3)c(N)nc2cc1OC [TCMDC-125600] | 19.66 | –
53 | COc1ccc(CCNc2nc(NCCc3cnc[nH]3)nc(NCc3cccc4ccccc34)n2)cc1OC [TCMDC-139244] | 77.02 | –
54 | CCOc1cc(C)ccc1C1CCN(CCN2CCC(CNC(=O)c3ccc(-c4ccc(C(F)(F)F)cc4)cc3)CC2)CC1 [TCMDC-138805] | 96.77 | –
55 | Cc1c(F)cc(C(=O)NC2CC2)cc1-c1ccc2c(cnn2S(=O)(=O)c2cccs2)c1 [TCMDC-135215] | -11.35 | –
56 | CCCN1CCN(Cc2ccc(C(=O)Nc3ccc(Cl)cc3)cc2)CC1 [TCMDC-136387] | 3.347 | –
57 | CC1CCCCC1N(C)C1CCN(CCCNC(=O)C=Cc2ccc(Cl)cc2Cl)CC1 (stereo not drawn) [TCMDC-124444] | 93.47 | –
58 | Cc1ccc2nc(Cl)c3cc(C(=O)NCCCN4CCCC4)sc3c2c1 [TCMDC-125000] | 29.06 | –
59 | Nc1cccc(CNCc2ccc(-c3cccc(-c4nc5ccc(F)cc5[nH]4)c3)cc2)c1 [TCMDC-132937] | -46.54 | –
60 | CCOC(=O)C(NC(=O)c1ccc([N+](=O)[O-])o1)C(C)C (stereo not drawn) [TCMDC-131607] | 14.28 | –
61 | COc1cc(NC(=O)N2CCc3ccc(OCCN(C(C)C)C(C)C)cc32)cc(C(F)(F)F)c1 [TCMDC-140251] | 48.14 | –
62 | COc1cccc(Nc2nc(C)cc(NC3CCCC3)n2)c1 [TCMDC-133464] | 31.06 | –
63 | CCNc1cc(C(=O)N[C@@H](Cc2ccccc2)[C@H](O)CNC2(CC)CC2)cc(N2CCCCS2(=O)=O)c1 [TCMDC-135176] | 3.927 | –
64 | CCc1nc(N)nc(N)c1-c1cccc(Cl)c1 [TCMDC-137371] | -15 | –
65 | O=C(NCCN1CCC(c2ccncc2)CC1)c1ccc(Nc2nccc(Nc3ccc(Oc4ccccc4)cc3)n2)cc1 [TCMDC-138610] | -43.68 | –
66 | COc1ccc(NCCCNc2ccnc3ccccc23)cc1 [TCMDC-139253] | -97.14 | –
